# Assay results: PubChem BioAssay (EPA / NIEHS)
# Inconclusive results are not listed. Calls of active or inactive are those of the source. How the source made its calls, unless noted: active means hit-call score of the fitted dose curve at least 0.9, where 1 is the maximum; inactive means score below 0.9.
# Columns and labels:
# [1] = ATG_TAL_CIS: Attagene CIS-FACTORIAL HepG2 Assay for human TAL Basal Promoter (AID 2282966); details: HepG2 Attagene cis-factorial TAL promoter reporter; actives raise or lower the signal;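 further: background control endpoint measuring basal TAL promoter reporter mRNA not a specific factor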
# Summary of the method: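 Fluorescence of labelled reporter cDNA fragments, resolved by capillary electrophoresis, gave the readout. Human HepG2 liver cells carried transiently transfected cis-element reporter units and were treated for 24 hours; activity was fitted bidirectionally against DMSO.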
# [2] = ATG_TGFb_CIS: Attagene CIS-FACTORIAL HepG2 Assay for human Transforming Growth Factor (TGF) (AID 2282967); details: HepG2 Attagene CIS TGFb reporter, mRNA transcription; actives raise or lower the signal
# Summary of the method: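 HepG2 cells transiently transfected with cis-promoter-driven multiple reporter units measure endogenous TF activity; reporter mRNA quantified at 24 h by RT-PCR, FAM labeling, HpaI digestion and capillary electrophoresis. Bidirectional fit vs DMSO.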
# [3] = ATG_VDRE_CIS: Attagene CIS-FACTORIAL HepG2 Assay for human Vitamin D Receptor Element (VDRE) (AID 2282968); details: HepG2 VDRE cis-reporter transcription, actives raise or lower the signal
# Summary of the method: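 HepG2 cells transiently transfected with cis-element reporter units, dosed 24 h; reporter mRNA measured by RT-PCR, 6-FAM labeling, HpaI digestion and capillary electrophoresis. Activity fitted bidirectionally against DMSO baseline.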
# [4] = molecular target: Estrogen receptor (Homo sapiens) (UniProt P03372); assay: ATG_ERa_TRANS: Attagene TRANS-FACTORIAL HepG2 Assay for human Estrogen Receptor alpha (ERa) (AID 2282970; active means hit-call score of the fitted dose curve at least 0.9, where 1 is the maximum); details: HepG2 Attagene TRANS ERa GAL4 reporter, mRNA
# Estrogen receptor (Homo sapiens), sequence (P03372 whole entry, looked up, the tested form may be a part): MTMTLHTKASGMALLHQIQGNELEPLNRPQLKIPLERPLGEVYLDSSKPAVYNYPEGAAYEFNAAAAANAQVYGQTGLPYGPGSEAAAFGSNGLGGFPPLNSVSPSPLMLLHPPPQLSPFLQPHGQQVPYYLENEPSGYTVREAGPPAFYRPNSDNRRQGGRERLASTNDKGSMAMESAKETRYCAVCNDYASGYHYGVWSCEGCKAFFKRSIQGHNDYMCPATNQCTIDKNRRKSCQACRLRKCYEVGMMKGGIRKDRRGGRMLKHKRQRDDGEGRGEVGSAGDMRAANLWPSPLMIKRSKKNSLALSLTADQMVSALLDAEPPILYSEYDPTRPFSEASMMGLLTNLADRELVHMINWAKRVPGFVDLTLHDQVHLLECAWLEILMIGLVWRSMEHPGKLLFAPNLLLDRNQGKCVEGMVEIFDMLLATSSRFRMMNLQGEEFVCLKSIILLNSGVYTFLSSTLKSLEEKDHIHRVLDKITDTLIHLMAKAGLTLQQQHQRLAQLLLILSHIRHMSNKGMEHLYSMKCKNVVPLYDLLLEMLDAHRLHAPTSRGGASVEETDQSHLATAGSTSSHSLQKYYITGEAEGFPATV
# Summary of the method: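 Human liver HepG2, transient transfection of multiple GAL4-UAS reporter units; TRANS format (exogenous NR-Gal4 chimera). 24 h dosing. Readout: reporter mRNA, RT-PCR, 6-FAM primer extension, HpaI digest, capillary electrophoresis. Positive direction vs DMSO.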
# [5] = molecular target: X-box-binding protein 1 (Homo sapiens) (UniProt P17861); assay: ATG_Xbp1_CIS: Attagene CIS-FACTORIAL HepG2 Assay for human X-box Binding Protein 1 (XBP1) (AID 2282972); details: HepG2 XBP1 cis-element reporter, Attagene multiplex; actives raise or lower the signal
# X-box-binding protein 1 (Homo sapiens), sequence (P17861 whole entry, looked up): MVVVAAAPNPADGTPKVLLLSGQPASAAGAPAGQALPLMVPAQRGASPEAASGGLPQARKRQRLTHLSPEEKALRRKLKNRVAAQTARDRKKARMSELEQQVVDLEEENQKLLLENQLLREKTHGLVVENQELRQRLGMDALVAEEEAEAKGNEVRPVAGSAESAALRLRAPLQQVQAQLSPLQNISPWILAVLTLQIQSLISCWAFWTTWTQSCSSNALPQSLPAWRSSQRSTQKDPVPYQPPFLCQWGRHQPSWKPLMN
# Summary of the method: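 HepG2 cells transiently transfected with cis-regulated multiple reporter transcription units; endogenous transcription factor activity measured 24 hours after chemical dosing. Reporter mRNA quantified by RT-PCR, 6-FAM primer extension, HpaI digestion and capillary electrophoresis; bidirectional fitting versus DMSO.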
# [6] = molecular target: Bile acid receptor (Homo sapiens) (UniProt Q96RI1); assay: ATG_FXR_TRANS: Attagene TRANS-FACTORIAL HepG2 Assay for Farnesoid X Receptor (FXR) (AID 2282979; active means hit-call score of the fitted dose curve at least 0.9, where 1 is the maximum;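 further: hits raise reporter mRNA above DMSO so AC50 marks FXR activation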); details: HepG2 Attagene TRANS FXR-GAL4 reporter transcription
# Summary of the method: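 Transient transfection of HepG2 with multiplexed GAL4-UAS reporter units; exogenous FXR-GAL4 chimera. Dose 24 h → TriZol RNA → oligo(dT) RT → PCR, 6-FAM primer extension, HpaI cut → CE. Gain vs DMSO.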
# [7] = molecular target: Oxysterols receptor LXR-alpha (Homo sapiens) (UniProt Q13133); assay: ATG_LXRa_TRANS: Attagene TRANS-FACTORIAL HepG2 Assay for human Liver X Receptor alpha (LXRa) (AID 2282980; active means hit-call score of the fitted dose curve at least 0.9, where 1 is the maximum); details: HepG2 Attagene TRANS reporter, LXRa transactivation
# Oxysterols receptor LXR-alpha (Homo sapiens), sequence (Q13133 whole entry, looked up, the tested form may be a part): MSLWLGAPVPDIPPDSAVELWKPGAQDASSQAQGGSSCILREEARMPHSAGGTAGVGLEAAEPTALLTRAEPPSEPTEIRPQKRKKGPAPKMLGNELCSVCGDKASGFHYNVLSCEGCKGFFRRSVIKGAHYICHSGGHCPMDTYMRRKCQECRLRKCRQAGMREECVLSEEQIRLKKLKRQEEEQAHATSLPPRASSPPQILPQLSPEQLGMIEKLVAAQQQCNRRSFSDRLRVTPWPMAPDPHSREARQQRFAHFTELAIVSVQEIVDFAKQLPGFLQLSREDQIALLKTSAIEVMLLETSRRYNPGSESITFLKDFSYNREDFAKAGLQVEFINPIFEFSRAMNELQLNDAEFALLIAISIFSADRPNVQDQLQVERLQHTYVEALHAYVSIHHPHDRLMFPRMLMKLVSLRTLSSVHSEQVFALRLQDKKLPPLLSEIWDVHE
# Summary of the method: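 Transfect HepG2 with GAL4-UAS multiplex reporter constructs (TRANS format, chimeric receptor-GAL4); treat 24 h; extract RNA, reverse-transcribe, PCR-amplify, FAM-label, HpaI-digest; resolve fragments by capillary electrophoresis. Upward response vs DMSO.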
# [8] = molecular target: Oxysterols receptor LXR-beta (Homo sapiens) (UniProt P55055); assay: ATG_LXRb_TRANS: Attagene TRANS-FACTORIAL HepG2 Assay for human Liver X Receptor beta (LXRb) (AID 2282981; active means hit-call score of the fitted dose curve at least 0.9, where 1 is the maximum); details: HepG2 Attagene TRANS GAL4-LXRb reporter, mRNA
# Oxysterols receptor LXR-beta (Homo sapiens), sequence (P55055 whole entry, looked up, the tested form may be a part): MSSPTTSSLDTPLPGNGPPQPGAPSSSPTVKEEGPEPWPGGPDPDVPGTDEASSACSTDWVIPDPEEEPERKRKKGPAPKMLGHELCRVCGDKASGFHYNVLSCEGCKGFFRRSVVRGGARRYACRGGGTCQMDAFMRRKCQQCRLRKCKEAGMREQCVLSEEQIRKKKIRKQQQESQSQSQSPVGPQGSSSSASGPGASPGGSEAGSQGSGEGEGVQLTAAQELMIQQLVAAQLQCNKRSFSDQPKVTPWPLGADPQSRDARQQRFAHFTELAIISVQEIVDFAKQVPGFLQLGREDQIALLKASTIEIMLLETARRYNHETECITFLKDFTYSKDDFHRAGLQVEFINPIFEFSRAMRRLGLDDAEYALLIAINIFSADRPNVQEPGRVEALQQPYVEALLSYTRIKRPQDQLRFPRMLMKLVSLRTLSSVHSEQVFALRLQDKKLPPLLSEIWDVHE
# Summary of the method: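 HepG2 cells transiently transfected with multiple reporter transcription units carrying chimeric NR-Gal4 proteins acting on GAL4-UAS reporters; compound exposure 24 h. Reporter mRNA quantified by RT-PCR, 6-FAM labelling, HpaI digestion and capillary electrophoresis; gain of signal versus DMSO.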
# [9] = molecular target: Hepatocyte nuclear factor 4-alpha (Homo sapiens) (UniProt P41235); assay: ATG_HNF4a_TRANS: Attagene TRANS-FACTORIAL HepG2 Assay for human Hepatocyte Nuclear Factor 4 alpha (HNF4a) (AID 2282982; active means hit-call score of the fitted dose curve at least 0.9, where 1 is the maximum); details: HepG2 HNF4a transactivation reporter, mRNA readout
# Hepatocyte nuclear factor 4-alpha (Homo sapiens), sequence (P41235 whole entry, looked up, the tested form may be a part): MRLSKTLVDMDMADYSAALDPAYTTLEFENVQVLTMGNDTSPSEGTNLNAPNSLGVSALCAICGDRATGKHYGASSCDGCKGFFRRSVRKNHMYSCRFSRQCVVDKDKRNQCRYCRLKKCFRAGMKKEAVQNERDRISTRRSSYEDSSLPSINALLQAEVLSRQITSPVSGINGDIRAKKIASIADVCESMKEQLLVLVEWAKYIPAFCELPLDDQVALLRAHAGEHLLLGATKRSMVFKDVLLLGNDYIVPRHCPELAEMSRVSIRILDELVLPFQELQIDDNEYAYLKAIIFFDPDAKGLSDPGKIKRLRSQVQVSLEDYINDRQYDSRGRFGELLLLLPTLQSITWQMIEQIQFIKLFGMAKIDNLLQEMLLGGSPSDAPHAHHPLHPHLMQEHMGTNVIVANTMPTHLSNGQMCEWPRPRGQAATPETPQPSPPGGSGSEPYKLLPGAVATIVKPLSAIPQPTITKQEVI
# Summary of the method: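 HepG2 cells transiently transfected with multiplexed GAL4-UAS reporter units responsive to chimeric NR-GAL4 proteins; compound exposure 24 h. Reporter mRNA quantified by RT-PCR, 6-FAM labelling, HpaI digestion and capillary electrophoresis; gain of signal versus DMSO baseline.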
# [10] = ATG_M_06_TRANS: Attagene TRANS-FACTORIAL HepG2 Assay for M06 Transcription Factor (Internal Marker) (AID 2282983; active means hit-call score of the fitted dose curve at least 0.9, where 1 is the maximum;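 further: reporter transcript level by RT-PCR then capillary electrophoresis fluorescence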); details: HepG2 Attagene TRANS M06 internal marker reporter
# Summary of the method: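 Transfect HepG2 with MRTUs → dose compounds 24 h → isolate RNA, oligo(dT) RT → PCR with reporter primers → 6-FAM primer extension → HpaI digest → CE fragment analysis. Positive direction vs DMSO.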
# [11] = molecular target: Nuclear receptor subfamily 4 group A member 2 (Homo sapiens) (UniProt P43354); assay: ATG_NURR1_TRANS: Attagene TRANS-FACTORIAL HepG2 Assay for human Nuclear Receptor Related Protein 1 (NURR1) (AID 2282985; active means hit-call score of the fitted dose curve at least 0.9, where 1 is the maximum); details: HepG2 Attagene TRANS reporter, mRNA readout
# Nuclear receptor subfamily 4 group A member 2 (Homo sapiens), sequence (P43354 whole entry, looked up, the tested form may be a part): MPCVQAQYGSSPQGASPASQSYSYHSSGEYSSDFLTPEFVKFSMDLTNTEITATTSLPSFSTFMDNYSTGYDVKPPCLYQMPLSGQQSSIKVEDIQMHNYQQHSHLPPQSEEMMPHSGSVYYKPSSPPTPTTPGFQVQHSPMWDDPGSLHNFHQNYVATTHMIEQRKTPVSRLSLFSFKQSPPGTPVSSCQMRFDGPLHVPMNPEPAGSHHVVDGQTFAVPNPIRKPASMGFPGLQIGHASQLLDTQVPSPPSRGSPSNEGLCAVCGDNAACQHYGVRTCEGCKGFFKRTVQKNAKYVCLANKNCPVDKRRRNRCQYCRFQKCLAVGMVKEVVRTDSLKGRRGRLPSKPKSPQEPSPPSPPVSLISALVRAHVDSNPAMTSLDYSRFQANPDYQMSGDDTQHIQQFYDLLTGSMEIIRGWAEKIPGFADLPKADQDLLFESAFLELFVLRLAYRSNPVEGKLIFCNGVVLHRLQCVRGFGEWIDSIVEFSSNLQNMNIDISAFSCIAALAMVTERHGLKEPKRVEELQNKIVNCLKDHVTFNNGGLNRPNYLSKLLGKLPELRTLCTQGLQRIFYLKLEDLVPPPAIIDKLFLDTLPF
# Summary of the method: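 HepG2 cells transiently transfected with GAL4-UAS reporter units and chimeric NR-Gal4 constructs; chemical exposure 24 h. Reporter mRNA quantified by RT-PCR, fluorescent labelling and capillary electrophoresis; gain of signal fitted relative to DMSO baseline.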
# [12] = molecular target: Transcriptional activator Myb (Homo sapiens) (UniProt P10242); assay: ATG_Myb_CIS: Attagene CIS-FACTORIAL HepG2 Assay for human Myeloblastosis (Myb) Proto-Oncogene Transcription Factor (AID 2282986); details: HepG2 Attagene CIS-FACTORIAL Myb reporter transcription; actives raise or lower the signal
# Transcriptional activator Myb (Homo sapiens), sequence (P10242 whole entry, looked up): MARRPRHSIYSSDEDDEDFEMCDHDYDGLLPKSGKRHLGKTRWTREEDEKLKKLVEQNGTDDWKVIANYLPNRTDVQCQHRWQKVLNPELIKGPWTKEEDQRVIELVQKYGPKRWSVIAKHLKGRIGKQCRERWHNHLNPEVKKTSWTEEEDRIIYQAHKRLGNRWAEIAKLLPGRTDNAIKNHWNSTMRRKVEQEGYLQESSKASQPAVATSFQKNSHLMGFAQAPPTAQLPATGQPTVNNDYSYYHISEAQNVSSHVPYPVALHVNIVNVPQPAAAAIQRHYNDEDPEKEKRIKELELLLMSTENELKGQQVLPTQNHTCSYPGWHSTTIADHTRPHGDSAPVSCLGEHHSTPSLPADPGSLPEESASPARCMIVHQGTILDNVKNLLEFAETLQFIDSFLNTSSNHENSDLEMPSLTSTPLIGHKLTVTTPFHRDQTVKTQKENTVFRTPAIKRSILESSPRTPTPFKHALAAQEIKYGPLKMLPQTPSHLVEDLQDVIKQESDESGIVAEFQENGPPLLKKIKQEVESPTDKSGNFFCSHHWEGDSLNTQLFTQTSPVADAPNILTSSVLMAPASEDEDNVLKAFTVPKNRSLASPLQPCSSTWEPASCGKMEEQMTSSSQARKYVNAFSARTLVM
# Summary of the method: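 HepG2 cells were transiently transfected with cis-regulated multiple reporter transcription units reflecting endogenous Myb activity, then exposed to compound for 24 hours. Reporter mRNA was measured by RT-PCR with capillary electrophoresis; bidirectional fitting versus DMSO baseline.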
# [13] = molecular target: Nuclear respiratory factor 1 (Homo sapiens) (UniProt Q16656); assay: ATG_NRF1_CIS: Attagene CIS-FACTORIAL HepG2 Assay for human Nuclear Respiratory Factor 1 (NRF1) Orphan Gene (AID 2282987); details: HepG2 NRF1 cis-element reporter, Attagene multiplex; actives raise or lower the signal
# Nuclear respiratory factor 1 (Homo sapiens), sequence (Q16656 whole entry, looked up): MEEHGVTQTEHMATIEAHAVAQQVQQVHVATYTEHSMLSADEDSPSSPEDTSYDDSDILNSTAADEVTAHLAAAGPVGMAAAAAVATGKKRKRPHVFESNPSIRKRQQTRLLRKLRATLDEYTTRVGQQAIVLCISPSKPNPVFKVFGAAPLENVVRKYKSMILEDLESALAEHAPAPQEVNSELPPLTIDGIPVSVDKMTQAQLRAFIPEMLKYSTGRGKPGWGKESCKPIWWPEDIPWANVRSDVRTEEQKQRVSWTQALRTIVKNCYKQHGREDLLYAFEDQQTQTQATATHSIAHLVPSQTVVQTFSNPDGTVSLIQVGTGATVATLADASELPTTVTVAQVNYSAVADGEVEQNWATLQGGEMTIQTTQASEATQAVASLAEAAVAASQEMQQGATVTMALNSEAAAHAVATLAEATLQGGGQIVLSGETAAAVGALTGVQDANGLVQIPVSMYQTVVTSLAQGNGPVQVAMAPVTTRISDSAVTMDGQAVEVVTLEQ
# Summary of the method: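 HepG2 cells transiently transfected with multiple reporter transcription units under cis-regulatory promoter control, so endogenous transcription-factor activity is read. After 24 h compound exposure, reporter mRNA quantified by RT-PCR, fluorescent labelling, HpaI digestion and capillary electrophoresis; bidirectional fitting versus DMSO.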
# [14] = ATG_NFI_CIS: Attagene CIS-FACTORIAL HepG2 Assay for human Nuclear Factor I (NFI) (AID 2282989); details: HepG2 cis-regulatory reporter, NFI response element transcription; actives raise or lower the signal
# Summary of the method: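 Endogenous TF activity in HepG2 cells transiently transfected with cis-element-driven multiplexed reporter units, read 24 h after dosing. Reporter mRNA quantified by RT-PCR, 6-FAM labelling, HpaI digestion and capillary electrophoresis; bidirectional fit versus DMSO.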
# [15] = ATG_M_32_TRANS: Attagene TRANS-FACTORIAL HepG2 Assay for M32 Transcription Factor (Internal Marker) (AID 2282984; active means hit-call score of the fitted dose curve at least 0.9, where 1 is the maximum;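 further: transcript level of a background control reporter unit measured by RT-PCR and capillary electrophoresis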); details: HepG2 Attagene TRANS M32 internal marker reporter
# Summary of the method: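 HepG2 cells transiently transfected with multiple GAL4-UAS reporter transcription units, dosed for 24 hours; reporter mRNA quantified by RT-PCR, 6-FAM primer extension, HpaI digestion and capillary electrophoresis. Gain-of-signal fitted versus DMSO baseline; internal background-control marker.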
# [16] = molecular target: Steroid hormone receptor ERR1 (Homo sapiens) (UniProt P11474); assay: ATG_ERRa_TRANS: Attagene TRANS-FACTORIAL HepG2 Assay for human Estrogen-Related Receptor alpha (ERRa) (AID 2282971; active means hit-call score of the fitted dose curve at least 0.9, where 1 is the maximum); details: HepG2 Attagene TRANS reporter, ERRa transactivation
# Summary of the method: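 Reporter transcript induction was quantified by RT-PCR and capillary electrophoresis of FAM-labelled, HpaI-cut products after 24 h treatment of HepG2 cells carrying transiently transfected GAL4-UAS reporter units and an exogenous ERRa-Gal4 fusion; activity scored as increase over DMSO.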
# [17] = ATG_M_19_TRANS: Attagene TRANS-FACTORIAL HepG2 Assay for M19 Transcription Factor (Internal Marker) (AID 2282974; active means hit-call score of the fitted dose curve at least 0.9, where 1 is the maximum); details: HepG2 Attagene TRANS-FACTORIAL M19 internal marker reporter
# Summary of the method: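 HepG2 cells transiently transfected with multiple GAL4-UAS reporter transcription units were exposed to chemicals for 24 h. Reporter mRNA was read by RT-PCR, 6-FAM primer extension, HpaI digestion and capillary electrophoresis; gain of signal fitted relative to DMSO.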
# [18] = ATG_GAL4_TRANS: Attagene TRANS-FACTORIAL HepG2 Assay for GAL4 (Internal Marker) (AID 2282976; active means hit-call score of the fitted dose curve at least 0.9, where 1 is the maximum); details: HepG2 Attagene TRANS GAL4 internal marker reporter
# Summary of the method: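 First, HepG2 cells were transfected with reporter units under GAL4-UAS control. Next, they were treated with chemical for 24 h. Finally, RNA was reverse-transcribed, PCR-amplified, FAM-labelled and resolved by capillary electrophoresis, with induction scored against DMSO.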
# [19] = molecular target: Glucocorticoid receptor (Homo sapiens) (UniProt P04150); assay: ATG_GR_TRANS: Attagene TRANS-FACTORIAL HepG2 Assay for human Glucocorticoid Receptor (GR) (AID 2282978; active means hit-call score of the fitted dose curve at least 0.9, where 1 is the maximum;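 further: activators score as hits since higher reporter transcript over DMSO is fitted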); details: HepG2 Attagene TRANS GR reporter, mRNA transcription
# Glucocorticoid receptor (Homo sapiens), sequence (P04150 whole entry, looked up, the tested form may be a part): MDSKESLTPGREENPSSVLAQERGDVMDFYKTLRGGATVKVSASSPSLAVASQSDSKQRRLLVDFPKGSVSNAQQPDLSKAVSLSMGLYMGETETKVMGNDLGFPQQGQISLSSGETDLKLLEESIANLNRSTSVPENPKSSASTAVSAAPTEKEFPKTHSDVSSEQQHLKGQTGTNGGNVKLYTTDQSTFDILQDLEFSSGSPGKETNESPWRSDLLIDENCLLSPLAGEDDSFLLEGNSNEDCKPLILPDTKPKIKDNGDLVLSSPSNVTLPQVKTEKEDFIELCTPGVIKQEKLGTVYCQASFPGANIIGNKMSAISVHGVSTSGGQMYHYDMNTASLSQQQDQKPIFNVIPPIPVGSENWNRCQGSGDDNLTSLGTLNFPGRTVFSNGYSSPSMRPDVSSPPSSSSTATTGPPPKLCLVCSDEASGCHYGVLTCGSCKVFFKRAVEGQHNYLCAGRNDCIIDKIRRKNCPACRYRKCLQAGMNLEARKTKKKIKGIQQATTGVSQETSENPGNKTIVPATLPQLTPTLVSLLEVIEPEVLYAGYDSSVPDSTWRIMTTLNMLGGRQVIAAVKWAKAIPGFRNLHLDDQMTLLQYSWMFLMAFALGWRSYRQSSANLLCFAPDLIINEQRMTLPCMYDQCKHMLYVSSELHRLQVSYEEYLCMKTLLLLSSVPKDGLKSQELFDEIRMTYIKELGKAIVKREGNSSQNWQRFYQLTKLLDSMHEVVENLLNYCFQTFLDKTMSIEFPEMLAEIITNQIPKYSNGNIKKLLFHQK
# Summary of the method: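 HepG2 cells transiently transfected with multiplexed reporter units in which chimeric NR-GAL4 proteins drive GAL4-UAS reporters; 24 h compound exposure. Reporter mRNA measured by RT-PCR, 6-FAM labelling, HpaI digestion and capillary electrophoresis; gain-of-signal fitted versus DMSO.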
smiles,measurement,setting,value
CC(C)(C)c1ccc(O)c(C(C)(C)C)c1,outcome,[1],inactive
same,outcome,[2],inactive
same,outcome,[3],inactive
same,outcome,[4],inactive
same,outcome,[5],inactive
same,outcome,[6],inactive
same,AC50,[7],5.26 µM (active)
same,AC50,[8],5.32 µM (active)
same,outcome,[9],inactive
same,outcome,[10],inactive
same,AC50,[11],9.6 µM (active)
same,outcome,[12],inactive
same,outcome,[13],inactive
same,outcome,[14],inactive
CC[C@H](C)[C@@H](C(=O)O)n1sc2ccccc2c1=O,outcome,[1],inactive
same,outcome,[2],inactive
same,outcome,[3],inactive
same,outcome,[4],inactive
same,outcome,[5],inactive
same,outcome,[9],inactive
same,outcome,[15],inactive
same,outcome,[12],inactive
same,outcome,[13],inactive
same,outcome,[14],inactive
NC(=O)N1C(=O)C(C(=O)c2cc(Cl)cs2)c2cc(F)c(Cl)cc21 (stereo unspecified),outcome,[1],inactive
same,outcome,[2],inactive
same,AC50,[3],9.88 µM (active)
same,outcome,[4],inactive
same,outcome,[16],inactive
same,AC50,[5],14.1 µM (active)
same,outcome,[17],inactive
same,outcome,[6],inactive
same,outcome,[7],inactive
same,outcome,[8],inactive
same,outcome,[9],inactive
same,outcome,[10],inactive
same,outcome,[15],inactive
same,outcome,[12],inactive
same,outcome,[13],inactive
same,outcome,[14],inactive
CC(=O)CC(C)(C)O,outcome,[1],inactive
same,outcome,[2],inactive
same,outcome,[3],inactive
same,AC50,[4],26.5 µM (active)
same,outcome,[16],inactive
same,outcome,[5],inactive
same,outcome,[18],inactive
same,outcome,[19],inactive
same,outcome,[7],inactive
same,outcome,[8],inactive
same,outcome,[10],inactive
same,outcome,[15],inactive
same,outcome,[11],inactive
same,outcome,[12],inactive
same,outcome,[13],inactive
same,outcome,[14],inactive
